From PubChem BioAssay
Shown are actives, neighbours in structure and some others; about 4.7% of the full set was active somewhere.
tim23-1 inh: inhibits growth of tim23-1 mutant yeast; S. cerevisiae tim23-1 growth, BacTiter-Glo luminescence, 24 h; inhibition, % at 20 µM; actives 1.3% (n = 330,000); AID 463212;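 active means growth inhibition of the mutant yeast at or above 50%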;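 further: temperature-sensitive mutant grown at 25 °C; plate controls were DMSO-treated mutant yeast for no effect and medium wells lacking yeast for full effect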
SKKanGAS inh: inhibitors of SKKanGAS S. pyogenes growth in kanamycin (SK-promoter or general growth effect). AID 1662. actives 1.3% (n = 300,000). BacTiter-Glo, 6 h. inhibition, % at 7.5 µM;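 active means mean replicate score, as percent of positive control median, at least 50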;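 further: strain carries kanamycin resistance gene driven by streptokinase promoter and grows in 40 µg/ml kanamycin; loss of luminescence reflects streptokinase promoter inhibition or plain growth inhibition; 0% = median of DMSO wells and 100% = positive control at its reference dose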
tim10-1 inh: tim10-1 yeast growth inhibition; S. cerevisiae tim10-1 ts strain growth, BacTiter-Glo, 24 h; inhibition, % at 20 µM; actives 2.2% (n = 330,000); AID 463190;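 active means inhibition of at least 40%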;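 further: mutant grown at 25 °C; 0% = DMSO wells with yeast and 100% = wells holding no yeast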
ATG4B inhibitor: inhibitors of human ATG4B cysteine protease; Q9Y4P1; ATG4B cleavage of LC3-PLA2, NBD-HPC fluorescence, 1 h; inhibition, % at 8.33 µM; actives 0.51% (n = 340,000); in the data active means inhibition above about 40%
Target sequence (Q9Y4P1 whole entry, looked up): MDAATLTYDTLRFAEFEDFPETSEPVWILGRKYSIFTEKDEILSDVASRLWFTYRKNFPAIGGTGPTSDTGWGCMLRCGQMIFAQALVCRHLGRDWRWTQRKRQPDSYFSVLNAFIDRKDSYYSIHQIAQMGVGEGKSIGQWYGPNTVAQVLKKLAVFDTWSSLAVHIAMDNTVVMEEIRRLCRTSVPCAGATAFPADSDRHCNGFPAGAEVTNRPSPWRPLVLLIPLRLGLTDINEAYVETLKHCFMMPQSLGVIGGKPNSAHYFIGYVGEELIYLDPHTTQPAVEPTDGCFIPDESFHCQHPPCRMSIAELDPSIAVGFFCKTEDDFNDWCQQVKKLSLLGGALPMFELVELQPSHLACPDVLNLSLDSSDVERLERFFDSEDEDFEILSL
PfHsp90 set2: growth inhibition of yeast expressing Plasmodium Hsp90 | actives 0.32% (n = 310,000) | S. cerevisiae expressing PfHsp90, BacTiter-Glo ATP, 48 h; yeast lacking PDR1 and PDR3 efflux regulators | inhibition, % at 9.4 µM;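 active means every replicate shows inhibition above about 80%, whatever the replicate mean, limit read from the data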;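 further: 0% = DMSO neutral controls and 100% = 20 µM radicicol positive controls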
TIM10 inh: inhibits growth of TIM10 yeast strain | S. cerevisiae TIM10 strain growth, BacTiter-Glo luminescence, 24 h | inhibition, % at 10 µM | actives 1.4% (n = 330,000);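 active means inhibition of 40% or more at the single tested concentration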;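 further: wild-type TIM10 isogenic control strain grown at permissive 25 °C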
TIM10 conf: confirmation of TIM10 yeast growth inhibitors. shares compounds with TIM10 inh. S. cerevisiae tim10 strain growth, BacTiter-Glo luminescence, 24 h. inhibition, % at 10 µM. actives 63% (n = 4,600). AID 463215;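 active means inhibition of yeast growth at or above a set limit in either of two replicates at 10 µM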;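 further: this counterscreen used the strain with wild-type TIM10; 0% = yeast with DMSO and 100% = medium wells lacking yeast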
Numbers without * were called inactive; x = no result shown; ! = not active in a repeat.

SMILES | tim23-1 inh | SKKanGAS inh | tim10-1 inh | ATG4B inhibitor | PfHsp90 set2 | TIM10 inh | TIM10 conf
COc1ccc(C(=O)Nc2nnc(C)s2)cc1S(=O)(=O)N1CCOCC1 | -3 | x | -13 | -40 | 2 | 8 | x
CC(C)C(=O)N1N=C(c2ccc(NS(C)(=O)=O)cc2)CC1c1cccs1 (stereo unspecified) | 13 | -4 | 24 | 22 | 2 | -1 | x
COc1ccc(NC(=O)c2ccccc2C)cc1 | 3 | 7 | -1 | 2 | 32 | 85* | 10
COc1ccccc1N1N=C(c2ccc([N+](=O)[O-])cc2)CC1c1ccccc1 (stereo unspecified) | 23 | -7 | 9 | 4 | 0 | 2 | x
Cc1ccc(C)c(OCC(=O)Nc2ccc3c(c2)OCO3)c1 | 8 | 9 | 9 | 2 | 5 | 4 | x
COc1ccccc1C(=O)Oc1ccccc1C(=O)Nc1ccccc1 | 49 | -2 | 7 | -8 | 3 | 41* | 31
COc1ccc(-c2nnc(N3CCOCC3)c3ccccc23)cc1 | 3 | 4 | -6 | -8 | 11 | -1 | x
Cc1cc(C(=O)NCc2ccc3c(c2)OCO3)c(C)o1 | 18 | -5 | -10 | -1 | -31 | 5 | x
Cc1cccc(-c2n[nH]c(=S)n2Cc2ccccc2)c1 | 23 | 15 | 38 | 8 | -10 | 41* | -40
O=C(c1cc(-c2cccs2)on1)N1CCN(C(c2ccccc2)c2ccccc2)CC1 | 31 | 11 | 30 | -3 | -9 | 50* | 31*
Cc1c(C(=O)NC(=S)NCc2cccnc2)cccc1[N+](=O)[O-] | 19 | 2 | 8 | -4 | 2 | -2 | x
O=C(Nc1ccc(-c2nc3ccccc3[nH]2)cc1)c1ccc2c(c1)OCO2 | 1 | 21 | -20 | -34 | -10 | 8 | x
CCNC1=C(Cl)C(=O)c2ccccc2C1=O | 45 | 11 | 2 | -7 | -4 | 19 | x
CCOC(=O)c1ccc(N2C(=O)CC(N(C)CCc3ccc(OC)c(OC)c3)C2=O)cc1 (stereo unspecified) | 36 | -7 | 35 | -5 | 112* | 43* | 46*
CCc1ccc(N2C(=O)C3C(C2=O)N2CCCN2C3c2ccccc2)cc1 (stereo unspecified) | 21 | 9 | 17 | -5 | -5 | 0 | x
NC(=O)CC[C@H](NC(=O)OCc1ccccc1)C(=O)OCc1ccc(Cl)cc1 | 14 | -1 | 15 | -3 | -3 | 45* | -10
Cc1cccc(-n2c(C)c(-c3ccccc3)[nH]c2=S)c1 | 44 | 4 | 33 | -6 | -20 | 43* | 38*
Cc1ccccc1N=Nc1c(C)[nH]n(-c2ccccc2)c1=O | x | x | x | 4 | x | x | x
CC(=O)c1c(C(C)=O)c(C)n(NC(=O)c2cccnc2)c1C | 14 | 1 | 9 | 7 | 8 | 89* | 7
Cc1cccc(NC(=S)N/N=C(\c2ccccc2)C(C)C)c1 | 40 | 69* | 39 | 5 | -9 | 54* | 40*
CC(C)CC(=O)NC(=S)Nc1nc(-c2cccc3ccccc23)cs1 | 15 | 26 | 36 | 0 | -4 | 47* | -19
Cc1ccc2cc3cc(C(=O)NCCCN4CCCC4)oc3nc2c1 | 17 | 4 | 6 | 4 | -2 | 45* | 15
Cc1ccc(CN2CCN(Cc3cnc(N4CCOCC4)s3)CC2CCO)o1 (stereo unspecified) | 0 | -12 | 8 | 9 | 5 | 17 | x
Cc1nc2ccc(NC(=O)c3ccccc3)cc2s1 | 30 | -10 | -5 | -6 | 12 | 44* | 7
Cc1cc(C=O)c(C)c2c1[nH]c1ccccc12 | x | x | x | -1 | -99 | x | x
SMILES | tim23-1 inh | SKKanGAS inh | tim10-1 inh | ATG4B inhibitor | PfHsp90 set2 | TIM10 inh | TIM10 conf
S=C(NCc1ccccc1Cl)Nc1ccccc1Cl | 38 | 9 | 28 | 16 | -27 | 43* | 38*
O=C(c1cnccn1)N1CCc2c([nH]c3ccccc23)C1c1cccc(Cl)c1 (stereo unspecified) | 30 | 25 | 23 | -3 | -12 | 41* | 24
N/C(=N\OC(=O)c1ccc2ccccc2c1)c1ccc(Br)cc1 | 9 | -18 | 28 | 3 | -20 | 13 | x
COc1cccc(-c2sc3ccccc3c2-c2ccc(OCCN(C)C)cc2)c1 | -1 | x | -8 | -1 | 38 | 50* | 52*
COC(=O)c1ccc(CNC(=O)c2ccc3c(c2)NC(=O)CS3)cc1 | -8 | x | -7 | -5 | -3 | 2 | x
c1ccc2c(c1)c1ccccc1n1c(-c3ccc4c(c3)OCO4)nnc21 | 42 | 26 | 37 | -5 | -28 | 68* | 8
